MK inhibit = inhibitors of Streptococcus pneumoniae mevalonate kinase. purified MK, PK/LDH-coupled NADH absorbance 340 nm. inhibition, % at 10 µM. 0.48% of 65,000 active. AID 555;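 active means ranked among the strongest by inhibition in the single 10 µM screen, a fixed top-ranked set picked for dose follow-up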
Autofluor 339 = intrinsic fluorescence of library compounds, ex339/em460 – biochemical, MLSMR library, data from DPM-DC assay, artefact control, profiling panel | AID 709 | fluorescence fold increase at 10 µM | compound autofluorescence, ex339/em460 nm, NADH buffer; active compounds read high; 1 = no-compound wells, NADH background | 5.5% of 65,000 active;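 active means at 10 µM, mean starting fluorescence two-fold or more over control wells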;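 further: signal is the first read of a kinetic run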
Abs 340nm = compounds absorbing at 340 nm; compound absorbance at 340 nm, fold over control; fold change at 10 µM; 65,000 tested, under 10 active; AID 708;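 active means at 10 µM dose, initial 340 nm absorbance at least 2 fold that of control wells; inactive means change under 2 fold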;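 further: initial absorbance extrapolated from kinetic A340 decline of NADH oxidation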
DPM-DC inhibit = S. pneumoniae DPM-DC inhibition. purified DPM-DC, PK/LDH coupled NADH fluorescence. calls only at 10 µM. 0.49% of 65,000 active. AID 556;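 active means the 320 compounds with the highest percent inhibition in the single-dose primary screen, excluding strongly autofluorescent ones, cut at about 32% in these data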;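 further: kinetic rate of NADH fluorescence loss reporting ADP formed by the decarboxylase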
PMK inhibit = inhibitors of Streptococcus pneumoniae phosphomevalonate kinase; 0.49% of 65,000 active; inhibition, % at 10 µM; purified PMK, PK/LDH-coupled NADH absorbance 340 nm;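 active means top-ranked compounds by inhibition in the single 10 µM screen, taking a fixed number of the strongest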;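 further: 0% = full reaction with DMSO carrier and 100% = background rate without enzyme reaction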
NADH coupling = inhibition of NAD/NADH coupling enzymes, library profiling. coupled PK/LDH NADH assays, four targets. IC50, µM (highest dose often 10 µM), for inactives: at the top dose inhibition. 0.02% of 65,000 active;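 active means single-dose screening hits from any of four coupled enzyme assays that gave an IC50 when retested across doses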;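 further: the DPM-DC format reads NADH fluorescence rather than 340 nm absorbance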
* marks the source's active call; other numbers are inactive results. Hits are enriched below; roughly 6.8% of the tested compounds scored in any of these assays.

Clc1ccc(OCc2cn3cccnc3n2)c2ncccc12 was read as MK inhibit 0, Autofluor 339 2.1*, Abs 340nm 1, PMK inhibit 14 and NADH coupling 7%.
Cc1ccc(C2C3=C(CC(C)(C)CC3=O)Nc3n[nH]c(C)c32)cc1 (stereo not drawn) was read as MK inhibit 1, Autofluor 339 4.9*, Abs 340nm 1.1, PMK inhibit 12 and NADH coupling 7%.
For CCOC(=O)CSc1nc2ccc(N3CCOCC3)cc2c(=O)n1Cc1ccc2c(c1)OCO2 the results were MK inhibit 10, Autofluor 339 2.3*, Abs 340nm 1, DPM-DC inhibit inactive, PMK inhibit 8 and NADH coupling 6%.
For Cc1ccc(-c2nc(C#N)c(NCc3cccc4c3OCO4)o2)cc1 the results were MK inhibit 3, Autofluor 339 2.6*, Abs 340nm 1.1, DPM-DC inhibit inactive, PMK inhibit 0 and NADH coupling 1%.
Cc1[nH]nc2c1C(c1ccccc1)C1=C(CC(C)(C)CC1=O)N2 (stereo not drawn) was read as MK inhibit 8, Autofluor 339 4.4*, Abs 340nm 1.1, PMK inhibit 14 and NADH coupling 11%.
For O=C(Cn1cnc2ccccc21)Nc1cc(C(F)(F)F)ccc1N1CCOCC1 the results were MK inhibit 0, Autofluor 339 1.1, Abs 340nm 1, DPM-DC inhibit inactive, PMK inhibit 14 and NADH coupling 5%.
Screening Clc1ccccc1OCCN1CCCCC1 returned MK inhibit 41*, Autofluor 339 1.1, Abs 340nm 1.1, DPM-DC inhibit inactive, PMK inhibit 11 and NADH coupling 17%.
For CN(Cc1ccccc1)Cc1nc2c([nH]1)c(=O)n(C)c(=O)n2C the results were MK inhibit 0, Autofluor 339 1.1, Abs 340nm 1.1, DPM-DC inhibit inactive, PMK inhibit 14 and NADH coupling 5%.
For CCCOC(=O)CC1C(=O)NCCN1Cc1ccccc1C (stereo not drawn) the results were MK inhibit 7, Autofluor 339 1.1, Abs 340nm 1, DPM-DC inhibit inactive, PMK inhibit 14 and NADH coupling 7%.
COc1cc(OC)cc(C(=O)N2CCC(N3CCCCCC3)CC2)c1 was read as MK inhibit 32, Autofluor 339 1.1, Abs 340nm 1, DPM-DC inhibit inactive, PMK inhibit 0 and NADH coupling 11%.
For CN(Cc1c(O)ccc2c1oc(=O)c1ccccc12)C1CCCCC1 the results were MK inhibit 50*, Autofluor 339 1.2, Abs 340nm 1.1, DPM-DC inhibit inactive, PMK inhibit 18 and NADH coupling 8.8µM*.
Screening CCOC(=O)c1cc2c(=O)n3cccc(C)c3nc2n(Cc2ccco2)c1=NC(=O)c1cccnc1 returned MK inhibit 4, Autofluor 339 2.2*, Abs 340nm 0.99, DPM-DC inhibit inactive, PMK inhibit 11 and NADH coupling 8%.
`N#Cc1nc(Cc2cccc3ccccc23)oc1NCCN1CCCCC1` gave MK inhibit 8, Autofluor 339 1.1, Abs 340nm 1, DPM-DC inhibit inactive, PMK inhibit 11 and NADH coupling 6%.
For Cc1cc(NC(=O)CSc2nnc3c(C)cc4cc5c(cc4n23)OCO5)no1 the results were MK inhibit 9, Autofluor 339 1.7, Abs 340nm 1, DPM-DC inhibit inactive, PMK inhibit 11 and NADH coupling 9%.
`COC(=O)C1(C)NC(=O)c2ccccc2N1` (stereo not drawn) gave MK inhibit 5, Autofluor 339 2.1*, Abs 340nm 1.1, PMK inhibit 2 and NADH coupling 4%.
For Cc1[nH]nc2c1-c1nc3ccccc3nc1C(C)(C)C2 the results were MK inhibit 9, Autofluor 339 3.9*, Abs 340nm 1.1, PMK inhibit 10 and NADH coupling 10%.
Screening CCN1C(=O)c2cccc3c(S(=O)(=O)Nc4ccc(OC)cc4OC)ccc1c23 returned MK inhibit 7, Autofluor 339 1.1, Abs 340nm 1.1, DPM-DC inhibit inactive, PMK inhibit 6 and NADH coupling 5%.
Screening CCOC(=O)c1ccc(NC(=O)c2ccc3c(c2)OCO3)cc1 returned MK inhibit 3, Autofluor 339 1.1, Abs 340nm 1.1, DPM-DC inhibit inactive, PMK inhibit 4 and NADH coupling 2%.
Screening COc1ccc2cc(CN(CC3COCCO3)S(=O)(=O)c3ccccc3)c(=O)[nH]c2c1 (stereo not drawn) returned MK inhibit 11, Autofluor 339 1.6, Abs 340nm 1.1, DPM-DC inhibit inactive, PMK inhibit 11 and NADH coupling 7%.

Assay outcomes from PubChem BioAssay.
